HepG2 tox – counter-screen for TGF-b inhibitors: cytotoxicity in HepG2 cells; HepG2 CAGA-GFP viability, ATP luminescence, 18 h; Potency, µM (titrated, usually from 46.1 µM), without a hit: top-dose activity change, negative = cytotoxicity, hits mostly cytotoxic; 410,000 tested, 0.76% active
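CellTiter-Glo luminescence gave cytotoxicity after 18 hours at 37 degrees C. The cells were HepG2 CAGA-GFP in 1% FBS DMEM, stimulated with 500 pg/mL TGF-beta after compound addition. %Activity was normalised to no-cell wells (complete cell-killing) and DMSO (no toxicity), and curves were fitted and classified.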
A549 viability – counter-screen for Nrf2 inhibitors: cytotoxicity in A549 cells; A549 ARE-Fluc cells, CellTiter-Fluor viability, 18-24 h; 390,000 tested, 0.16% active; AID 504648; Potency, µM (titrated, usually from 46 µM), without a hit: top-dose activity change, negative = cytotoxicity, usual class: inhibitors; further: on the % scale 0 is the no-effect control and ±100 the full control effect
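Cytotoxicity counterscreen: CellTiter-Fluor fluorescence was measured in A549 ARE_Fluc cells after 18-24 h of compound exposure in a concentration series. The subsequent BugLite luminescent read reports ARE-luciferase activity.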
ATXN viability – reduces viability in counter-screen for ATXN expression inhibitors. S2 cells (HEK-293 line with an ATXN2-luciferase reporter) viability, CellTiter-Fluor protease fluorescence, 24 h. Potency, µM (top dose mostly 56.7 µM), usual class: cytotoxic. 400,000 tested, 0.49% active. AID 651635; further: nearly all actives have a fitted effect of over 40% in size
TGFb inhibitor – TGF-b pathway inhibition; HepG2 CAGA-GFP TGF-b/SMAD3 reporter, GFP fluorescence, 18 h; TGF-beta stimulated, 500 pg/mL final; Potency, µM (top dose mostly 46.1 µM), for inactives: at the highest dose activity, negative = inhibition, most hits filed as inhibitors; 410,000 tested, 1.2% active; AID 588855; further: on the % scale 0 is the no-effect control and ±100 the full control effect; nearly all actives have a fitted effect of over 65% in size
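Read-out: total well GFP (ex488/em500-530) summed from mean per-cell fluorescence. Cells: HEPG2 CAGA-GFP, 1% FBS DMEM, 18 h at 37 degrees C with 500 pg/mL final TGF-beta. Unstimulated wells served as the full-inhibition control; stimulated DMSO wells = 0%.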
Nrf2 inh – inhibitors of Nrf2 signaling. A549 ARE-Fluc reporter, luciferase luminescence, 18-24 h. Potency, µM (highest dose often 46 µM), inactives show at the highest dose activity change, negative = inhibition, most hits filed as inhibitors. 360,000 tested, 2.1% active. AID 504444; further: on the % scale 0 is the no-effect control and ±100 the full control effect; nearly all actives have a fitted effect of over 60% in size
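Concentration-response testing used A549 ARE_Fluc cells at 5000 cells/well. Following an 18-24 h compound incubation, viability was read by fluorescence (Ex 405/Em 525) and luciferase output by luminescence.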
ATXN2 expr inh – reduces ATXN2 reporter expression in HEK-293 cells; HEK-293 ATXN2-luciferase reporter, luminescence, 24 h; Potency, µM (highest dose often 57 µM), inactives show at the highest dose activity change, negative = inhibition, most hits filed as inhibitors; 360,000 tested, 0.72% active; further: on the % scale 0 is the no-effect control and ±100 the full control effect; nearly all actives have a fitted effect of over 55% in size
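qHTS (up to 57 uM final) was run with 24 h compound exposure of reporter cells at 37 °C. Each well was multiplexed: SteadyGlo luminescence measured ATXN2-luciferase expression after a fluorogenic Gly-Phe-AFC viability readout (25 uM final).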
An asterisk follows results filed as active; i = inactive; ? = inconclusive; . = no result given; [ ] = dose if it differs, or a comment. Only some compounds are listed: those with a hit (about 3.8% of all), similar ones and a draw of the others. The call rests on the fitted dose curve; in most records, active means well fitted curve in the direction sought with a large enough effect; inconclusive means small, poorly fitted or top-dose-only effect, or another doubt; inactive means no such curve, though single readings can be large; an effect the other way counts as inactive or inconclusive. Potency means the concentration at half of the fitted maximal effect.

SMILES	HepG2 tox	A549 viability	ATXN viability	TGFb inhibitor	Nrf2 inh	ATXN2 expr inh
CCC(C(=O)NCCc1ccc(C)cc1)n1nc(C)c2c(C)n(-c3ccccc3)nc2c1=O (stereo not drawn)	-4%	-18%	i	-3%	16µM*	-9%
CC(=O)c1ccc(OCCCC(=O)N2CCN(S(=O)(=O)c3ccc(C(C)C)cc3)CC2)cc1	-16%	-22%	?	?	21µM*	-22%
CCOC(=O)c1c(NC(=O)/C=C/C(=O)O)sc(C)c1-c1ccc(Cl)cc1	18µM*	-3%	?	?	1%	?
COc1cc(OC)cc(C2=Nn3c(nnc3-c3ccccc3O)SC2)c1	.	1%	.	.	?	.
COc1ccc(NC(=O)c2cc3c(s2)CCC(C)C3)cc1S(=O)(=O)N1CCOCC1 (stereo not drawn)	-22%	-17%	?	?	18µM*	?
O=C(O)Cn1nnc(-c2cccs2)n1	3.2µM*	-2%	i	-3%	-10%	1%
COc1ccc(CN=Cc2c(O)[nH]c3ccccc23)cc1	-27%	6%	?	-26%	22%	-11%[11.3 µM]
CNC(C)[C@@H]1CC[C@@H](N)[C@@H](O[C@H]2[C@H](O)[C@@H](O[C@H]3OC[C@](C)(O)[C@H](NC)[C@H]3O)[C@H](N)C[C@@H]2N)O1 (stereo partly drawn)	.	.	i	.	.	.
COc1ccc(-c2cc(C3C4C=CCCC4(C)C(=O)N3Cc3ccccc3)ccc2F)cc1 (stereo not drawn)	-8%	11%	.	11µM*	-8%	.
CCCNC(=O)c1ccc(CN2CCc3ccccc3C2)cc1	-16%	4%	i	-1%	.	7%
O=C(c1ccc2c3c(cccc13)CC2)C1CCCN(Cc2cccnc2)C1 (stereo not drawn)	-20%	-1%	?	-4%	-7%	?
CCCCC(=O)NC(c1ccc(Cl)cc1)c1ccc2cccnc2c1O (stereo not drawn)	-60%	-5%	i	?	7%	7.9µM*
COc1ccccc1N1CCN(C2CCCN(C(=O)CCN3CCCCO3)C2)CC1 (stereo not drawn)	3%	-6%	i	9%	?	12%
COc1ccc(C2c3c(-c4c(C)cc(C)cc4O)n[nH]c3C(=O)N2Cc2ccco2)cc1 (stereo not drawn)	-105%	-7%	18µM*	?	9%	?
Cc1ccc(N(C)S(=O)(=O)c2ccc(-c3cnc(C4CC4)o3)cc2)cc1	-5%	-6%	?	6.3µM*	-4%	-3%
C=CC(=O)N=c1sc2ccccc2n1-c1ccccc1	4.5µM*	-23%	.	10µM*	-1%	18%[11.3 µM]
COc1cc(OC)cc(C(=O)NC(=S)Nc2ccc3c4c(cccc24)CC3)c1	-2%	2%	i	-15%	.	-13%
O=C(CSCC(=O)Nc1nc(-c2ccc3c(c2)OCO3)cs1)Nc1nccs1	-7%	2%	i	-2%	21µM*	14%
CCC(OC(=O)c1ccc(S(C)(=O)=O)c([N+](=O)[O-])c1)C(=O)NC1C2CC3CC(C2)CC1C3 (stereo not drawn)	5.6µM*	.	6.3µM*	4.5µM*	.	?
COc1cccc(N2CCN(C(=O)c3ccc(OC)c(S(=O)(=O)NC4CC4)c3)CC2)c1	-48%	.	i	9%	.	.
CN(CC(=O)NCc1ccccc1)S(=O)(=O)c1ccc2[nH]c3c(c2c1)CCCC3	-22%	-4%	?	?	-19%	?
Cc1cccc2cc(CN(CC3CCCO3)C(=O)c3cccc(F)c3)c(N(C)C)nc12 (stereo not drawn)	.	.	i	.	.	.
Cc1ccc(CNC(=O)c2ccc3c(=O)c(O)c(-c4ccc(C)cc4)[nH]c3c2)cc1	-33%	?	.	?	21µM*	-36%
CCCNC(=O)Cn1cnc2sc(C(=O)N3CCN(Cc4ccc5c(c4)OCO5)CC3)c(C)c2c1=O	-24%	-1%	i	1%	-1%	-4%
CCc1ccc(C(=O)c2cn(CC(=O)Nc3ccc(F)c(F)c3)c3cc(OC)c(OC)cc3c2=O)cc1	-22%	-17%	i	?	?	-14%
SMILES	HepG2 tox	A549 viability	ATXN viability	TGFb inhibitor	Nrf2 inh	ATXN2 expr inh
CCN1CCN(CCCNC(=O)c2cc3c(s2)-c2ccccc2OC3)CC1	-30%	2%	i	?	-10%	?
O=C(COc1ccc(Cl)cc1)c1ccc(O)cc1O	-34%	-15%	i	-16%	7.3µM*	34%
c1cc2cc(CNc3nc(NCC4CC4)nc4ccsc34)ccc2o1	-100%	.	.	?	.	?
CC1=C(C(=O)OC2CCCCCC2)C(c2ccc(Cl)cc2Cl)CC(=O)N1 (stereo not drawn)	-9%	1%	i	-16%	?	5%
CCN(CC)c1ccc(NC(=S)Nc2ccc(F)cc2)cc1	0%	0%	i	-5%	10%	7%
c1ccc(N(c2ccccc2)c2nc(N3CCCC3)nc(-n3ccnc3)n2)cc1	8%	?	?	-6%	23µM*	-25%
Cc1ccccc1-c1cc2nc(OCC3CCCO3)n(C)c(=O)c2s1 (stereo not drawn)	-17%	.	i	2%	.	-8%
CCc1sc(C(=O)Nc2nc(-c3ccccn3)cs2)cc1C	-2%	-12%	i	-16%	?	25µM*
O=S(=O)(Nc1cccc2cccnc12)c1ccc(S(=O)(=O)N2CCCC2)cc1	-28%	-10%	i	?	5.2µM*	?
COc1ccccc1N1C(=O)c2ccccc2NC1c1ccncc1 (stereo not drawn)	3%	-6%	?	11%	.	-18%
COc1ccc(Cn2c(C(=O)O)c(CNCCc3cccs3)c3ccc(C)cc32)cc1	-32%	?	32µM*	-27%	?	?
COc1cc2c(=O)c(C(=O)c3ccc(C)c(C)c3)cn(Cc3ccccc3F)c2cc1OC	4%	21µM*	?	?	?	10%
COC1=C(Nc2ccc(OC)cc2)C(=O)c2ccccc2C1=O	-58%	5%	?	16µM*	12%	3%
Cc1ccc(/C=N/N2C(=S)SC(C)(C)C2N(O)C(=O)Nc2ccc([N+](=O)[O-])cc2)cc1 (stereo not drawn)	-44%	?	i	?	?	-18%
COC(=O)[C@H](CC(C)C)N(Cc1ccccc1)S(=O)(=O)N(Cc1ccc(OC)cc1)[C@@H](CC(C)C)C(=O)OC	-6%	2%	i	?	-25%	-2%
Cc1ccccc1-c1noc(-c2ccc(NCc3ccco3)c([N+](=O)[O-])c2)n1	-1%	9%	i	89%	-5%	23%
COc1cc(F)cc(-c2ccc3c(c2)c(-c2cccs2)c(-c2cc(OC)cc(OC)c2)n3C)c1	5%	0%	i	0%	9%	6%
O=[N+]([O-])c1ccc(Nc2ccccc2O)c([N+](=O)[O-])c1	-46%	.	i	?	.	.

Screening results: PubChem, National Center for Advancing Translational Sciences (NCATS)
